From the antibiotic and cytotoxicity screens of Wong et al. (2023)
Out of some 39,000 compounds screened, about 500 (1.3%) were called active. The sample as a whole holds a higher share of actives than the screen did.

The molecules below were run on S. aureus RN4220 (assay: growth inhibition call (relative growth <= 0.2)). Conditions: 50 µM.
In the case of COc1cc(N2CCC(N(C)C)CC2)ccc1Nc1ncc(Cl)c(Nc2ccccc2P(C)(C)=O)n1, the growth inhibition call is reported as “inactive”.
C[C@@H]1CN([C@H](C)CO)C(=O)c2cccc(NS(C)(=O)=O)c2O[C@@H]1CN(C)C(=O)Nc1ccc(C(F)(F)F)cc1 was tested, and the growth inhibition call was “active”.
In the case of Clc1ccc(C(c2ccc(Cl)cc2)[n+]2ccn(C[C@@H](OCc3ccc(Cl)cc3Cl)c3ccc(Cl)cc3Cl)c2)cc1, the growth inhibition call is reported as “inactive”.
CC(=O)N(C)C[C@@H]1Oc2ncc(C#CC(C)(C)O)cc2C(=O)N([C@@H](C)CO)C[C@@H]1C was tested, and the growth inhibition call was “inactive”.
CC(=O)O[C@@H]1CC[C@@]2(C)[C@@H](CC[C@]3(C)[C@@H]2C(=O)C=C2[C@@H]4[C@@H](C)[C@H](C)CC[C@]4(C)CC[C@]23C)[C@@]1(C)C(=O)O was tested, and the growth inhibition call was “active”.
With CCN(CCCc1ccccc1)CCCc1ccccc1.O=C(O)CC(O)(CC(=O)O)C(=O)O the growth inhibition call was “inactive”.
With OCc1ncc[nH]1 the growth inhibition call was “inactive”.
With CC[C@H]1OC(=O)C[C@@H](O)[C@H](C)[C@@H](O[C@@H]2O[C@H](C)C[C@H](N(C)C)[C@H]2O)[C@@H](CC=O)C[C@@H](C)C(=O)/C=C/[C@]2(C)O[C@H]2[C@@H]1C the growth inhibition call was “active”.
For COc1ccc2c3c([nH]c2c1)[C@@H](CO)N(C[C@]13CN(CC2CCCCC2)C1)C(=O)Nc1cccc(c1)F, the growth inhibition call was “inactive”.
For CN([NH2+][O-])c1ccc(O)c(O)c1, the growth inhibition call was “inactive”.
With C[C@@H]1CCCCO[C@@H](CN(C)C(=O)Nc2ccc(F)cc2)[C@H](C)CN([C@@H](C)CO)C(=O)c2cc(NC(=O)CCC(F)(F)F)ccc2O1 the growth inhibition call was “inactive”.
Oc1c(Cl)cc(Cl)cc1Sc1cc(Cl)cc(Cl)c1O was tested, and the growth inhibition call was “inactive”.
With CC(=O)c1c(O)c(C)c(O)c2c1OC1=CC(=O)C(C(C)=O)C(=O)C12C (centres undefined) the growth inhibition call was “active”.
With N=C(N)c1ccc(OCCCCCOc2ccc(C(=N)N)cc2)cc1.O=S(=O)(O)CCO.O=S(=O)(O)CCO the growth inhibition call was “active”.
In the case of C[C@@H]1CN([C@@H](C)CO)C(=O)c2cc(NC(=O)CCC(F)(F)F)ccc2O[C@H]1CN(C)C(=O)Nc1ccc(C(F)(F)F)cc1, the growth inhibition call is reported as “inactive”.
With C[C@@H]1CN([C@@H](C)CO)C(=O)c2cccc(NC(=O)Nc3ccc(C(F)(F)F)cc3)c2O[C@@H]1CN(C)C(=O)Nc1ccccc1 the growth inhibition call was “active”.
O=C(C[C@@H]1CC[C@H]2[C@@H](COC[C@@H](O)CN2C(=O)Nc2ccc(Cl)cc2)O1)NCCc1ccncc1 was tested, and the growth inhibition call was “inactive”.
In the case of COC(=O)OCOc1c2n(ccc1=O)N([C@@H]1c3ccccc3SCc3c1ccc(F)c3F)[C@@H]1COCCN1C2=O, the growth inhibition call is reported as “inactive”.
In the case of Cc1noc(C)c1S(=O)(=O)Nc1ccc2c(c1)CC(=O)N([C@H](C)CO)C[C@@H](C)[C@@H](CN(C)Cc1ccncc1)O2, the growth inhibition call is reported as “inactive”.
With COc1cccc(S(=O)(=O)Nc2ccc3c(c2)[C@@H]2C[C@@H](CC(=O)NC4CCCCC4)O[C@@H](CO)[C@@H]2O3)c1 the growth inhibition call was “inactive”.
For COc1ccc(NC(=O)N(C)C[C@H]2Oc3ccc(NC(=O)C4CC4)cc3C(=O)N([C@@H](C)CO)C[C@@H]2C)cc1, the growth inhibition call was “inactive”.
In the case of C[C@H](CO)N1C[C@H](C)[C@H](CN(C)S(=O)(=O)c2cccc(F)c2)Oc2ncc(C#CCN(C)C)cc2C1=O, the growth inhibition call is reported as “inactive”.
In the case of CC(=O)N(C)C1(c2ccccc2)CCN(CCC[C@]2(c3ccc(Cl)c(Cl)c3)CCCN(C(=O)c3ccccc3)C2)CC1, the growth inhibition call is reported as “inactive”.
With C[C@@H]1CCCCO[C@H](CN(C)CC2CCCCC2)[C@H](C)CN([C@@H](C)CO)C(=O)c2cc(NC(=O)Nc3ccc(C(F)(F)F)cc3)ccc2O1 the growth inhibition call was “inactive”.
Cn1c(=O)c2cc(S(=O)(=O)NCCC(=O)NC3CCCC3)ccc2n(C)c1=O was tested, and the growth inhibition call was “inactive”.
With Cl.N=C(N)n1cccn1 the growth inhibition call was “active”.
CC(=O)N(C)C[C@H]1Oc2ncc(C#C[C@H](C)O)cc2C(=O)N([C@H](C)CO)C[C@H]1C was tested, and the growth inhibition call was “inactive”.
For C[C@H]1CNC(=CC(=O)c2ccccc2)C(=O)N1, the growth inhibition call was “inactive”.
In the case of Cc1cccc2c3c(ccc12)C1=C(C(=O)C3=O)C(C)CO1 (centres undefined), the growth inhibition call is reported as “active”.
For C[C@@H]1CCCCO[C@@H](CN(C)Cc2ccccc2)[C@@H](C)CN([C@@H](C)CO)C(=O)c2cc(NS(=O)(=O)c3ccc(F)cc3)ccc2O1, the growth inhibition call was “inactive”.
CO[C@@H]1CN(C)C(=O)c2cc(NC(=O)CC(F)(F)F)ccc2OC[C@@H](C)N(C(=O)C2CCOCC2)C[C@@H]1C was tested, and the growth inhibition call was “inactive”.
For Cc1ccc(S(=O)(=O)Nc2ccc3c(c2)C(=O)N([C@H](C)CO)C[C@@H](C)[C@@H](CN(C)Cc2ccc4c(c2)OCO4)OCCCC[C@@H](C)O3)cc1, the growth inhibition call was “inactive”.
C[C@@H]1CCCCO[C@@H](CN(C)C(=O)Nc2ccc3c(c2)OCO3)[C@H](C)CN([C@@H](C)CO)C(=O)c2cc(NC(=O)Nc3ccccc3)ccc2O1 was tested, and the growth inhibition call was “inactive”.
With COC1C(O)CC(=O)OC(C)CC=CC=CC(O)C(C)CC(CC=O)C1OC1OC(C)C(OC2CC(C)(O)C(OC(=O)CC(C)C)C(C)O2)C(N(C)C)C1O (centres undefined) [KITASAMYCINS [A1 shown]] the growth inhibition call was “active”.
Cc1noc(C)c1S(=O)(=O)N(C)C[C@H]1Oc2ccc(NS(=O)(=O)c3ccccc3)cc2CC(=O)N([C@H](C)CO)C[C@@H]1C was tested, and the growth inhibition call was “inactive”.
For COCC#Cc1ccc2c(c1)O[C@H](CN(C)C(=O)c1ccccc1F)[C@@H](C)CN([C@@H](C)CO)S2(=O)=O, the growth inhibition call was “inactive”.
With NCC1OC(OC2C(N)CC(N)C(O)C2OC2OC(CO)C(O)C2O)C(N)C(O)C1O.O=S(=O)(O)O (centres undefined) the growth inhibition call was “inactive”.
With COCC#Cc1ccc2c(c1)O[C@@H](CN(C)S(=O)(=O)c1ccc(OC)cc1)[C@@H](C)CN([C@H](C)CO)S2(=O)=O the growth inhibition call was “inactive”.
In the case of CC(C)C[C@@H](N)C(=O)N[C@H]1C(=O)N[C@@H](CC(N)=O)C(=O)N[C@H]2C(=O)N[C@H]3C(=O)N[C@H](C(=O)N[C@H](C(=O)O)c4cc(O)cc(O)c4-c4cc3ccc4O)[C@H](O)c3ccc(c(Cl)c3)Oc3cc2cc(c3O[C@@H]2O[C@H](CO)[C@@H](O)[C@H](O)[C@H]2O[C@H]2C[C@](C)(N)[C@H](O)[C@H](C)O2)Oc2ccc(cc2Cl)[C@H]1O, the growth inhibition call is reported as “active”.
